Consider 47 compounds from publication PMC4336329 (PLoS ONE, 2015).

Hit rate of the full screen: of about 310,000 compounds, about 14,000 (4.5%) showed an effect of 50% or more. The effect is printed as a negative number. The sample as a whole holds a higher share of strong results than the screen did.
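Further: peak tail current of the secondary pulse compared with the same well before compound.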

The target of this test is human ether-à-go-go-related gene (hERG) potassium channel (human, UniProt Q12809). The test is described as follows: primary screen, population patch clamp on CHO cells stably expressing hERG; higher = less effect of the substance.
human ether-à-go-go-related gene (hERG) potassium channel, sequence (Q12809 whole entry, looked up): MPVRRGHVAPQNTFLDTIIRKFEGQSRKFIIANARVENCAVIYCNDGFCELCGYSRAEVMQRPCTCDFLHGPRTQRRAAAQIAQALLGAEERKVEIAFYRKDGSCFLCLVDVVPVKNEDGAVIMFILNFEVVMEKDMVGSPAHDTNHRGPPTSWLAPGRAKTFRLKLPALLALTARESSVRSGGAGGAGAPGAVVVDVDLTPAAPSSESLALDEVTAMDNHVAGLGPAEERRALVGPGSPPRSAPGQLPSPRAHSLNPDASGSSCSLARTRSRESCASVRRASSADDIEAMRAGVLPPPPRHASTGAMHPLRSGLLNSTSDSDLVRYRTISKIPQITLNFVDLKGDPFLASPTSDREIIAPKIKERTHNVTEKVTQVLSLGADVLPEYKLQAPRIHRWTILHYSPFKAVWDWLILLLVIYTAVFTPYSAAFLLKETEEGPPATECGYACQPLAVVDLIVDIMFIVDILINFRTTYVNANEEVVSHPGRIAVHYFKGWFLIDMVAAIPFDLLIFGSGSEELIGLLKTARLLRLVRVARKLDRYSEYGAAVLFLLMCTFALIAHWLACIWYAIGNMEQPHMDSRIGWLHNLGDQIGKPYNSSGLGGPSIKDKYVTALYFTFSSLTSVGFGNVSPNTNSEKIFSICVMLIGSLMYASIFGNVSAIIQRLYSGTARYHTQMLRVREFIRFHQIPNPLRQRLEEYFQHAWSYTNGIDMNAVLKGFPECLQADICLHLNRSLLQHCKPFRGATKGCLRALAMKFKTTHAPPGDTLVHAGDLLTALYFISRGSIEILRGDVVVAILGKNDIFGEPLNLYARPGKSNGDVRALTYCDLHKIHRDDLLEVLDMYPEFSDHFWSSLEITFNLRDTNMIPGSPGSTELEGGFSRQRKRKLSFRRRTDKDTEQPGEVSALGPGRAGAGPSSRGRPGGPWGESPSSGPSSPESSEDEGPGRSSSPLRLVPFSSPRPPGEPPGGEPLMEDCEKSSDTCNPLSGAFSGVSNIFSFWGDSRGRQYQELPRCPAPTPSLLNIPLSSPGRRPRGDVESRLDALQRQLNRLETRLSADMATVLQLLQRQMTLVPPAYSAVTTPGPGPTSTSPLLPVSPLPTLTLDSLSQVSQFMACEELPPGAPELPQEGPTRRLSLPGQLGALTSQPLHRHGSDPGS
Consider `COc1ccc(OCc2nc3c4cc(OC)c(OC)cc4nc(=S)n3[nH]2)cc1`, for which the “hERG current change (%, negative = inhibition) at 10uM” value is 11.7%.
In the case of `Cc1ccc(OCC(=O)NNC(=O)c2cc(C)[nH]n2)cc1`, the “hERG current change (%, negative = inhibition) at 10uM” value was 24.6%.
Then `CCCCn1c(SCC(=O)NNC(=O)c2ccco2)nnc1-c1ccco1`, with 4%.
For `CC(=O)c1cccc(N(CC(=O)Nc2cc(C)cc(C)c2)S(C)(=O)=O)c1`, the “hERG current change (%, negative = inhibition) at 10uM” value is listed as 13.3%.
Then `COc1ccc(CC(C)N2CCN(c3ccccc3OC)CC2)cc1OC` (centres unmarked), with -62.1%; and `COc1cccc(N2CCN(S(=O)(=O)c3ccc4c(c3)CC(C)N4C(=O)C3CC3)CC2)c1` (centres unmarked), with 17.8%; and `N#C/C(=C\c1cccnc1)c1ccccc1[N+](=O)[O-]`, with 4.04%.
In the case of `Cc1ccc(OCC(=O)N(Cc2ccco2)C2CCS(=O)(=O)C2)cc1` (centres unmarked) it was -13%; in that of `Cc1ccc(S(=O)(=O)N(CC(=O)O)Cc2ccccc2F)cc1`, 3.18%.
Then `Cc1sc2ncnc(SCC(=O)c3ccc(Cl)s3)c2c1C`, with 18.3%; and `Cn1c(=O)c2c3c(sc2n2c(SCc4ccccc4)nnc12)CCCC3`, with -9.93%.
As to `COc1ccc(C(=O)n2nc(-c3ccco3)nc2N)cc1`, the “hERG current change (%, negative = inhibition) at 10uM” value was -2.65%.
Then `COc1ccc(CN(C)C(=O)CNC(=O)CNC(=O)c2ccc(Cl)cc2Cl)cc1F`, with -43.5%; and `COc1ccc(C(=O)OCc2cc(=O)n3c(C)csc3n2)cc1F`, with -2.77%; and `O=C(NCC(=O)N1CCN(c2ccccc2O)CC1)c1cccs1`, with 3.84%.
Then `COc1ccccc1N1C(=O)CC(Sc2ccccc2N)C1=O` (centres unmarked), with 0.966%; and `COCCn1c(C)cc(C(=O)CSc2nnc(C3CC3)n2C2CC2)c1C`, with 5.4%; and `COc1ccc(NC(=O)N2CCN(c3cccc(C(F)(F)F)c3)CC2)cc1OC`, with -1.73%.
In the case of `CC(=O)n1cc(N(C(=O)CCl)c2ccccc2)c2ccccc21` it was 1.19%; in that of `CCOC(=O)N1CCN(CCC(=O)Nc2ccc(Br)cc2)CC1`, -33.2%; in that of `CCN(CC)CCCn1c2c(c(SCC(=O)Nc3cccc4ccccc34)nc1=O)CCC2`, -56.6%.
Turning to `Cc1c(C(=O)Nc2ccc(-c3nnc4n3CCCCC4)cc2)oc2c1ccc1ccccc12`, the “hERG current change (%, negative = inhibition) at 10uM” value is -13.8%.
Then `CC(NC(=S)Nc1ccc(Cl)cc1)C(c1ccccc1)N1CCOCC1` (centres unmarked), with -13%.
In the case of `CCN(CC)CCn1c(C)nc2c(sc3nc4c(cc32)COC(C)(C)C4)c1=O` it was -22.3%.
In the case of `COC(=O)c1ccc(CSc2ccc3nnc(-c4ccccn4)n3n2)o1` it was -62.8%.
As for `CN(C)CCn1c2c(c(SCC(=O)Nc3cccc4ccccc34)nc1=O)CCCC2`, the “hERG current change (%, negative = inhibition) at 10uM” value came out at -40.4%.
Then `S=c1[nH]nc(-c2cccc(Br)c2)o1`, with 19.6%.
In the case of `COc1ccc(/C(C)=N/NC(=O)CCC(=O)Nc2ccc(Cl)cc2Cl)c(OC)c1` it was -3.74%.
Take `CCNC(=O)c1ccc(N(C)S(=O)(=O)c2cccs2)cc1`: the “hERG current change (%, negative = inhibition) at 10uM” value is listed as 26.5%.
Consider `CNC(=S)NC1CC2CCCC(C1)N2Cc1ccccc1OC` (centres unmarked), for which the “hERG current change (%, negative = inhibition) at 10uM” value is listed as -10.1%.
In the case of `CSc1cccc(NC(C)C(=O)NCc2ccccc2)c1` (centres unmarked) it was 2.74%.
In the case of `COc1ccc(-c2nc(CN3CCN(Cc4cccc(F)c4)CC3)c(C)o2)cc1` it was -46.6%.
In the case of `OCC1(Cc2ccccc2)CCCN(Cc2ccn[nH]2)C1` (centres unmarked) it was -11.8%; in that of `C/C(=N\NC(=O)c1ccccn1)c1ccc(Cl)cc1`, 5.74%; in that of `CCc1ccc2nc(N(CCCN(C)C)C(=O)c3ccc(S(=O)(=O)N(C)C4CCCCC4)cc3)sc2c1.Cl`, 8.35%.
Regarding `COc1ccc(CC[NH+](C)CCCN2CC(c3ccccc3)CC2=O)cc1OC.O=C([O-])C(=O)[O-]` (centres unmarked), the “hERG current change (%, negative = inhibition) at 10uM” value is recorded as -71.1%.
As to `Cl.O=C(CCN1CCc2ccccc2C1)c1ccc2c(c1)OCCO2`, the “hERG current change (%, negative = inhibition) at 10uM” value stood at -32.2%.
In the case of `Cc1cccc(Cn2c(SCCN3CCCCC3)nc3c2c(=O)[nH]c(=O)n3C)c1` it was -79.1%; in that of `CCCCOc1ccc(C(=O)NCC(=O)NC(C)CCc2ccccc2)cc1` (centres unmarked), -4.99%.
In the case of `O=C(O)C(=O)O.O=C(c1ccc(F)cc1)N1CCN(C2CCC(c3ccccc3)CC2)CC1` (centres unmarked) it was -76%; in that of `Cc1ccc(C2CC(c3ccccc3)=NN2c2ccccc2)o1` (centres unmarked), 4.42%; in that of `O=C1c2ccccc2-c2ncnc3c(N4CCOCC4)cc(N4CCOCC4)c1c23`, -60%.
With `CC(=O)N1c2ccc(S(=O)(=O)N3CCCC3C(=O)NCc3ccc(Cl)cc3)cc2CC1C` (centres unmarked), the “hERG current change (%, negative = inhibition) at 10uM” value is -62.9%.
With `Cc1ccc(N2CC(C(=O)N3CCCCCC3)CC2=O)cc1` (centres unmarked), the “hERG current change (%, negative = inhibition) at 10uM” value was 11.5%.
In the case of `Cc1ccc2c(c1)C(=O)N(CCCCO)C2=O` it was 20.1%.
In the case of `O=C(O)c1cc2nc(-c3ccccc3)cc(-c3ccccc3)n2n1` it was 6.39%; in that of `O=C(NCc1cccnc1)c1sc2cc(Cl)ccc2c1Cl`, -55.4%.
